Source: PubChem BioAssay (NCI)
Compounds without any hit were thinned out: in the full panel of roughly 83,000, 20% have a hit.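 Compound tested at a single concentration for 48 hours in 96-well plates; a percent growth value below 10 was scored as active.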 Calls of active or inactive are those of the source.

What was measured:
Assay in all cases: NCI-60 one-dose screen, 48 h (100 = growth as untreated, 0 = no growth, -100 = all killed)
NCI-H23 lung = details: 10 µM unless noted
NCI-H226 lung = details: 10 µM unless noted
NCI-H322M lung = details: 10 µM unless noted
NCI-H460 lung = details: 10 µM unless noted
HOP-92 NSCLC = details: 10 µM
NCI-H522 lung = details: 10 µM
A549/ATCC NSCLC = details: 10 µM unless noted
786-0 renal = details: 10 µM unless noted
COLO 205 colon = details: 10 µM unless noted
DU-145 prostate = details: 10 µM unless noted
K-562 leukemia = details: 10 µM unless noted
MALME-3M melanoma = details: 10 µM unless noted
MDA-MB-231 breast = details: 10 µM unless noted
RXF 393 renal = details: 10 µM unless noted
SF-268 CNS = details: 10 µM unless noted
SF-295 CNS = details: 10 µM unless noted
SF-539 CNS = details: 10 µM unless noted
UACC-257 melanoma = details: 10 µM unless noted
M14 melanoma = details: 10 µM unless noted

Measured: growth

COc1ccc(C2C3(C#N)C(N)=NC(=C(C#N)C#N)C23C#N)cc1OC (configuration not stated)
inactive: NCI-H23 lung 104% | NCI-H226 lung 109% | NCI-H322M lung 111% | NCI-H460 lung 119% | HOP-92 NSCLC 76.8% | NCI-H522 lung 107% | A549/ATCC NSCLC 107% | 786-0 renal 99.5% | COLO 205 colon 123% | DU-145 prostate 102% | K-562 leukemia 97.1% | MALME-3M melanoma 112% | MDA-MB-231 breast 93.2% | RXF 393 renal 96.8% | SF-268 CNS 121% | SF-295 CNS 108% | SF-539 CNS 94.2% | UACC-257 melanoma 102%

COc1cc(NC(C)CCCN)c2nc(C)ccc2c1OC (configuration not stated)
inactive: NCI-H23 lung 90.9% | NCI-H226 lung 102% | NCI-H322M lung 96.9% | NCI-H460 lung 109% | HOP-92 NSCLC 55.5% | NCI-H522 lung 101% | A549/ATCC NSCLC 147% | 786-0 renal 98.3% | COLO 205 colon 60.5% | DU-145 prostate 87.2% | K-562 leukemia 78.9% | MALME-3M melanoma 69.9% | MDA-MB-231 breast 75.6% | RXF 393 renal 186% | SF-268 CNS 109% | SF-295 CNS 118% | SF-539 CNS 93.6% | UACC-257 melanoma 124%

c1cc[c]([Bi]([c]2ccccc2)[c]2ccccc2)cc1
inactive: NCI-H23 lung 93.9% | NCI-H226 lung 95.8% | NCI-H322M lung 88% | NCI-H460 lung 96.2% | HOP-92 NSCLC 74.1% | NCI-H522 lung 104% | A549/ATCC NSCLC 102% | 786-0 renal 94% | COLO 205 colon 105% | DU-145 prostate 107% | K-562 leukemia 105% | MALME-3M melanoma 94% | MDA-MB-231 breast 95.2% | RXF 393 renal 101% | SF-268 CNS 104% | SF-295 CNS 103% | SF-539 CNS 105% | UACC-257 melanoma 106%

Cc1nc2c(nnn2-c2ccccc2)c2nc(-c3ccc(Cl)cc3)oc(=O)c12
inactive: NCI-H23 lung 116% | NCI-H226 lung 92.8% | NCI-H322M lung 103% | NCI-H460 lung 115% | HOP-92 NSCLC 117% | NCI-H522 lung 99.7% | A549/ATCC NSCLC 111% | 786-0 renal 105% | COLO 205 colon 120% | DU-145 prostate 119% | K-562 leukemia 112% | MALME-3M melanoma 101% | MDA-MB-231 breast 119% | RXF 393 renal 104% | SF-268 CNS 103% | SF-295 CNS 102% | SF-539 CNS 96.8% | UACC-257 melanoma 117% | M14 melanoma 108%

CC/C(=N\Nc1nc2ccccc2n1C)c1ccccn1
active: NCI-H23 lung 7.14% | NCI-H226 lung -0.758% | NCI-H460 lung 1.28% | A549/ATCC NSCLC 2.95% | 786-0 renal 2.44% | K-562 leukemia 8.28% | MALME-3M melanoma 9.46% | RXF 393 renal 2.73% | SF-268 CNS 3.39% | SF-295 CNS -19.8% | SF-539 CNS -6.18% | UACC-257 melanoma -0.857%
inactive: NCI-H322M lung 21% | HOP-92 NSCLC 29.2% | NCI-H522 lung 18.7% | COLO 205 colon 21.9% | DU-145 prostate 11.8% | MDA-MB-231 breast 20.8%

Cc1ccc(S(=O)(=O)NC(CCC(=O)Nc2ccccc2)C(=O)Nc2ccccc2)cc1 (configuration not stated)
active: NCI-H23 lung -24.8% | NCI-H226 lung 6.72% | NCI-H322M lung -17% | NCI-H460 lung -4.49% | HOP-92 NSCLC -45.2% | NCI-H522 lung -71.8% | A549/ATCC NSCLC -19% | 786-0 renal -15.6% | COLO 205 colon -22.6% | DU-145 prostate 5.02% | K-562 leukemia 3.93% | MALME-3M melanoma -36.5% | MDA-MB-231 breast -30.1% | RXF 393 renal -24.6% | SF-268 CNS 8.46% | SF-295 CNS -3.31% | SF-539 CNS -75.6% | UACC-257 melanoma -18.4% | M14 melanoma 3.93%

Cc1nn(-c2ccccc2)c(N)c1N=C1NC(=O)/C(=C/c2ccc(Cl)cc2)S1
inactive: NCI-H23 lung 78.2% | NCI-H226 lung 83.5% | NCI-H322M lung 81.8% | NCI-H460 lung 92.6% | HOP-92 NSCLC 79.9% | NCI-H522 lung 87.1% | A549/ATCC NSCLC 80.6% | 786-0 renal 94.7% | COLO 205 colon 88.4% | DU-145 prostate 86.9% | K-562 leukemia 73.2% | MALME-3M melanoma 87.4% | MDA-MB-231 breast 105% | RXF 393 renal 109% | SF-268 CNS 83.7% | SF-295 CNS 86.5% | SF-539 CNS 81% | UACC-257 melanoma 105%

CC1Cc2cc(F)ccc2-n2cccc21 (configuration not stated)
inactive: NCI-H23 lung 98.5% | NCI-H226 lung 154% | NCI-H322M lung 100% | NCI-H460 lung 98.7% | HOP-92 NSCLC 73.8% | NCI-H522 lung 101% | A549/ATCC NSCLC 104% | 786-0 renal 111% | COLO 205 colon 94.6% | DU-145 prostate 106% | K-562 leukemia 108% | MALME-3M melanoma 101% | MDA-MB-231 breast 94% | RXF 393 renal 136% | SF-268 CNS 110% | SF-295 CNS 104% | SF-539 CNS 101% | UACC-257 melanoma 101% | M14 melanoma 111%
